Measurements: PubChem BioAssay
For part of these data: Results with a measured potency or affinity are listed apart. Activity calls are given as the source filed them.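 The calls were made as follows, unless noted: active = fluorescence ratio normalized to control raised more than 50% in primary screen plus both repeat runs; inactive = the rest.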

Legend:
[1] = system: TRPC4 beta (transient receptor potential cation channel C4), mouse; assay: TRPC4 cation channel opening, retest – cell-based, Fluo4 calcium, HEK293 TRPC4beta/mu-opioid, duplicates, 10 µM, confirmation (AID 2426); conditions: Fluo4 calcium fluorescence, at 10 µM; hits give high values;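 as to activation: percent rise of integrated ratio over buffer wells lacking compound which define 0%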
[2] = system: transient receptor potential cation channel C4 beta (TRPC4), mouse; assay: TRPC4 cation channel opening, second retest – cell-based, second round, Fluo4, HEK293 TRPC4beta/mu-opioid, 1 µM, confirmation (AID 2461;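 active = primary screen active and over 50% activation in each of two duplicate runs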;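 as to activation: 0% = wells without test compound as baseline of integrated fluorescence ratio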); conditions: Fluo4 calcium fluorescence, at 1 µM; hits give high values
[3] = system: TRPC4 (transient receptor potential cation channel C4 beta), mouse; assay: potentiation of DAMGO EC20 TRPC4 response – cell-based, second round, Fluo-4, HEK293 TRPC4beta/mu-opioid, 1 µM, confirmation (AID 2554;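 active = primary screen hit whose fluorescence ratio, in both repeats, exceeds the weak agonist control mean by 3 SD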); conditions: DAMGO EC20, Fluo-4 calcium flux, at 1 µM; hits give high values
[4] = system: TRPC4 beta (transient receptor potential cation channel C4), mouse; assay: potentiation of DAMGO EC20 TRPC4 response – cell-based, Fluo-4, HEK293 TRPC4beta/mu-opioid, confirmation (AID 2555;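 active = primary screen hit whose calcium fluorescence ratio, in both repeats, exceeds the weak agonist control mean by 3 SD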); conditions: DAMGO EC20, Fluo-4 calcium flux, at 10 µM; hits give high values
[5] = target: Short transient receptor potential channel 4 (Mus musculus) (UniProt Q9QUQ5); assay: blockers of DAMGO-evoked TRPC4 calcium flux – cell-based, Fluo4, HEK293 TRPC4beta/mu-opioid, confirmation (AID 2636;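 active = calcium signal cut by more than 3 SD below the full-agonist control yet still positive, in both repeats and the earlier primary screen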); conditions: at 10 µM; hits give high values
Chain of Short transient receptor potential channel 4 (Mus musculus) (Q9QUQ5 whole entry, looked up): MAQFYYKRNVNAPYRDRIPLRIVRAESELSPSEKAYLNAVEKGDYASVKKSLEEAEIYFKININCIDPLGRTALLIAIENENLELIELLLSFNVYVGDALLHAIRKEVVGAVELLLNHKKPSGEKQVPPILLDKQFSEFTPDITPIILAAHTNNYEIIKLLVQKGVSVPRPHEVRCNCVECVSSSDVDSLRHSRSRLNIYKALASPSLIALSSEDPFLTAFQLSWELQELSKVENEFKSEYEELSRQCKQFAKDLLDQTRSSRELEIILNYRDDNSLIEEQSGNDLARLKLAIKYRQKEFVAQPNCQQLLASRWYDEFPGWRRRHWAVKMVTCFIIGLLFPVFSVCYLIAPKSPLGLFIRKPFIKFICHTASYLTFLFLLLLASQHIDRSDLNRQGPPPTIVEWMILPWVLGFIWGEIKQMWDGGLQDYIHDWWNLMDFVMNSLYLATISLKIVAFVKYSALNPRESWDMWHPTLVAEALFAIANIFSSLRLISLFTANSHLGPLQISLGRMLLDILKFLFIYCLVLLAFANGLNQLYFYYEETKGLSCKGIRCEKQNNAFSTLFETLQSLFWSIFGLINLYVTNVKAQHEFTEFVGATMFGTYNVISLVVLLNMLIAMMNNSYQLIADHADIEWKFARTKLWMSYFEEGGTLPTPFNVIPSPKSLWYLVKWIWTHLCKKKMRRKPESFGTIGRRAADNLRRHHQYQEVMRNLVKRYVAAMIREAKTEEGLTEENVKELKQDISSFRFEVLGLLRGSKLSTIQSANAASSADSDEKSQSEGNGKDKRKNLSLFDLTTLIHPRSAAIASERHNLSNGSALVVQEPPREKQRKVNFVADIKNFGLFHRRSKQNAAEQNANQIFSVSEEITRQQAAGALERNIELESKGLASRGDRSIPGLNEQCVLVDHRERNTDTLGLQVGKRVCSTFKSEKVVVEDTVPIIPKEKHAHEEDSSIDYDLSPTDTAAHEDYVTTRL

[6] = target: Short transient receptor potential channel 4 (Mus musculus) (UniProt Q9QUQ5); assay: blockers of DAMGO-evoked TRPC4 calcium flux – cell-based, second round, Fluo4, HEK293 TRPC4beta/mu-opioid, 1 µM, confirmation (AID 2637;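 active = calcium signal ratio cut to more than 3 SD under the fully stimulated control mean yet still positive, in both repeats and the primary screen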); conditions: at 1 µM; hits give high values
[7] = target: Short transient receptor potential channel 4 (Mus musculus) (UniProt Q9QUQ5); assay: potentiation of DAMGO-evoked TRPC4 calcium signal – cell-based, HEK293 TRPC4/mu-opioid, Fluo-4 calcium, EC20 DAMGO, dose response (AID 434941;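 active = earlier screen potentiator hit that boosts the TRPC4 ion channel at some dose, with a dose response; inactive = no potentiation, no dose response, or not a prior hit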;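 also: calcium entry triggered by an EC20 dose of DAMGO at the co-expressed mu-opioid receptor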)
[8] = target: Short transient receptor potential channel 4 (Mus musculus) (UniProt Q9QUQ5); assay: block of DAMGO-driven TRPC4 calcium entry – cell-based, HEK293 TRPC4/mu-opioid, Fluo-4 calcium, dose response (AID 434942;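 active = primary screen inhibitor hit that blocks the TRPC4 channel at some tested dose, yielding a dose curve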)
[9] = target: Short transient receptor potential channel 6 (Mus musculus) (UniProt Q61143); assay: TRPC6 blockade by TRPC4 inhibitor hits – cell-based, HEK293, membrane potential dye, duplicate, selectivity assay for TRPC4 inhibitor project, confirmation (AID 434948;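 active = active in primary screen and both duplicates, each dropping signal beyond three positive-control SD with fluorescence still positive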); conditions: HEK293 TRPC6, membrane potential dye fluorescence, at 10 µM, stimulated with maximal-effect acetylcholine; hits give high values
Chain of Short transient receptor potential channel 6 (Mus musculus) (Q61143 whole entry, looked up): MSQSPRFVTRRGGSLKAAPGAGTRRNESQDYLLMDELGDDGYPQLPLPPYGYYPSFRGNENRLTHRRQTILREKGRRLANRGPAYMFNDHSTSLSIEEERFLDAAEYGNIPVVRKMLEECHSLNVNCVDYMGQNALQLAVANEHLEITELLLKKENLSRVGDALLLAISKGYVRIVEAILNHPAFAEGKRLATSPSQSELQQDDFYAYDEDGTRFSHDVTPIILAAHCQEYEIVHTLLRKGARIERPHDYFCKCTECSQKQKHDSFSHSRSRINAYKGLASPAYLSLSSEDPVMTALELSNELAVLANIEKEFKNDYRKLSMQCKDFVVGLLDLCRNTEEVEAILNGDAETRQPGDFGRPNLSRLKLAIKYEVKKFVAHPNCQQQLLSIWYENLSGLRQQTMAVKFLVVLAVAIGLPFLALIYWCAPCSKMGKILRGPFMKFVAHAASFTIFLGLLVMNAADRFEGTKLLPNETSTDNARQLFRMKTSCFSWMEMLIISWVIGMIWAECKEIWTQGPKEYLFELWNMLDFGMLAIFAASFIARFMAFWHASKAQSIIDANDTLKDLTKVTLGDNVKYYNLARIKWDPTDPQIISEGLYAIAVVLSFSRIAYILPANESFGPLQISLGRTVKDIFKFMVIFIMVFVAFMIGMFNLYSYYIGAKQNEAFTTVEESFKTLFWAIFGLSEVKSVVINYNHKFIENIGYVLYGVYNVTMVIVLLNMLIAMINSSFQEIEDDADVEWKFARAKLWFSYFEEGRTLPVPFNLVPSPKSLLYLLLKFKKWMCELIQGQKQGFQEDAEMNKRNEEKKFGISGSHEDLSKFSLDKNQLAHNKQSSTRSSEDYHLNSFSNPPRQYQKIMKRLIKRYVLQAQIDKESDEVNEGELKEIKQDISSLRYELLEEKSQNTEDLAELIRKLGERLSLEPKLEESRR

[10] = target: Short transient receptor potential channel 6 (Mus musculus) (UniProt Q61143); assay: TRPC6 opening by TRPC4 activator hits – cell-based, HEK293, membrane potential dye, duplicate, selectivity assay for TRPC4 activator project, confirmation (AID 434950;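 active = membrane potential signal rise above negative control mean plus 3 SD in both duplicates, also active in the earlier TRPC4 screen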;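 as to activation: 0% = buffer only wells and 100% = acetylcholine maximal-effect wells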); conditions: HEK293 TRPC6, membrane potential fluorescence, at 10 µM; activation: hits give high values; outcome: activation
[11] = target: Short transient receptor potential channel 6 (Mus musculus) (UniProt Q61143); assay: positive modulators of mouse TRPC6 channel – HEK293 cells, membrane potential dye, duplicate, selectivity assay for TRPC4 potentiator project, confirmation (AID 434952;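 active = compound raising the membrane signal above positive-control mean plus 3 SD in both repeats, and a primary screen hit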); conditions: HEK293 TRPC6, membrane potential dye fluorescence, at 10 µM, maximal acetylcholine added after compound; hits give high values
[12] = target: Short transient receptor potential channel 4 (Mus musculus) (UniProt Q9QUQ5); assay: calcium flux activators in TRPC4/5HT1a cells, counter-screen for TRPC4 activator project, cell-based, second counter screen, HEK293 TRPC4/5HT1a, Fluo-4 (AID 434977;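 active = calcium signal rise above buffer-control mean plus 5 SD in both duplicates, and also a hit in the primary screen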;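 as to activation: plate controls were assay buffer for no effect and maximal serotonin response for full effect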); conditions: Fluo-4 calcium flux, at 10 µM; hits give high values
[13] = serotonin-gated TRPC4 signal block – cell-based, second counter screen, HEK293 TRPC4/5HT1a, Fluo-4, counter-screen for TRPC4 inhibitor project, confirmation (AID 434978;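 active = primary screen active whose calcium signal fell more than 3 SD beyond the full-serotonin control mean in both duplicate plates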;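 also: serotonin given first at submaximal then at maximal dose after compound preincubation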); conditions: Fluo-4 calcium flux, at 10 µM, serotonin added to trigger calcium flux; hits give high values
[14] = system: TRPC4 (mouse), co-expressed with 5HT1a in HEK293; assay: enhancement of serotonin-evoked TRPC4 response – cell-based, second counter screen, HEK293 TRPC4/5HT1a, Fluo-4, counter-screen for TRPC4 potentiator project, confirmation (AID 434979;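 active = signal rise over 3 SD above mean of control wells given weak agonist, in both repeats and first screen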); conditions: Fluo-4 calcium flux, at 10 µM, serotonin added at its EC20 dose; hits give high values
[15] = nonspecific calcium rise without TRPC4 – cell-based, HEK293 mu-opioid receptor line, counter-screen for TRPC4 activator project, confirmation (AID 449723;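 active = hit in primary screen, with calcium signal over 5 SD above buffer well mean in both duplicates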;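 also: counter screen cells carry the mu-opioid receptor alone and lack TRPC4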); conditions: HEK293 mu-opioid cells, Fluo-4 calcium fluorescence, at 10 µM; hits give high values
[16] = nonspecific potentiation of DAMGO calcium response – cell-based, HEK293 mu-opioid receptor line, counter-screen for TRPC4 allosteric potentiator project, confirmation (AID 449724;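 active = calcium signal rise more than 3 SD above the low-dose agonist control mean, in both duplicate plates and the primary screen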); conditions: HEK293 mu-opioid receptor cells, Fluo-4 calcium flux, at 10 µM, compound added before EC20 DAMGO stimulus; hits give high values

O=c1c(Cc2ccccc2)c(O)ccn1CCc1cnc[nH]1
inactive: outcome [2] | outcome [3] | outcome [4] | outcome [5] | outcome [6] | outcome [7] | outcome [8] | outcome [9] | outcome [10] | outcome [11] | outcome [13] | outcome [14] | outcome [15] | outcome [16]
active: activation [1] 134% | activation [12] 39.3%

OCCC1CN(Cc2ccccc2-c2ccco2)CCN1Cc1ccccc1 (stereo not given)
active: activation [10] 63.5% | activation [12] 17.2%
inactive: outcome [1] | outcome [2] | outcome [3] | outcome [4] | outcome [5] | outcome [6] | outcome [7] | outcome [8] | outcome [9] | outcome [11] | outcome [13] | outcome [14] | outcome [15] | outcome [16]

O=[N+]([O-])c1cc(C(F)(F)F)ccc1N1CCCNCC1
active: activation [1] 77% | potentiation [3] 21% | potentiation [4] 26% | activation [12] 30.2% | potentiation [14] 30.6%
inactive: outcome [2] | outcome [5] | outcome [6] | outcome [7] | outcome [8] | outcome [9] | outcome [10] | outcome [11] | outcome [13] | outcome [15] | outcome [16]

OCC1(CCc2ccccc2)CCN(Cc2cccn2-c2cccnc2)CC1
inactive: outcome [2] | outcome [3] | outcome [4] | outcome [5] | outcome [6] | outcome [7] | outcome [8] | outcome [9] | outcome [11] | outcome [12] | outcome [13] | outcome [14] | outcome [15] | outcome [16]
active: activation [1] 56% | activation [10] 55%

CCN1CCN(c2ccc(S(=O)(=O)N3CCCCC3)cc2NC(=O)c2cccc(Cl)c2)CC1
active: activation [1] 63% | potentiation [3] 9% | potentiation [4] 7% | activation [12] 17.8% | potentiation [14] 14.7%
inactive: outcome [2] | outcome [5] | outcome [6] | outcome [7] | outcome [8] | outcome [9] | outcome [10] | outcome [11] | outcome [13] | outcome [15] | outcome [16]

CCOC(=O)C1(CCOC)CCN(Cc2ccccc2-c2ccco2)CC1
inactive: outcome [2] | outcome [3] | outcome [4] | outcome [5] | outcome [6] | outcome [7] | outcome [8] | outcome [9] | outcome [11] | outcome [12] | outcome [13] | outcome [14] | outcome [15] | outcome [16]
active: activation [1] 60% | activation [10] 68.5%

CC(C)(C)[C@H]1C=C(C(=O)NCc2ccccc2)O[C@@H](OCc2ccc(CO)cc2)C1
inactive: outcome [2] | outcome [3] | outcome [4] | outcome [5] | outcome [6] | outcome [7] | outcome [8] | outcome [9] | outcome [11] | outcome [12] | outcome [13] | outcome [14] | outcome [15] | outcome [16]
active: activation [1] 68% | activation [10] 24.5%

CC(Nc1nc(N2CCNCC2)nc2ccccc12)c1ccccc1 (stereo not given)
active: activation [12] 16.7%
inactive: outcome [1] | outcome [2] | outcome [3] | outcome [4] | outcome [5] | outcome [6] | outcome [7] | outcome [8] | outcome [9] | outcome [10] | outcome [11] | outcome [13] | outcome [14] | outcome [15] | outcome [16]

COc1ccc(-c2nn(-c3ccccc3C)cc2CNCc2cccnc2)cc1F
inactive: outcome [2] | outcome [3] | outcome [4] | outcome [5] | outcome [6] | outcome [7] | outcome [8] | outcome [9] | outcome [11] | outcome [12] | outcome [13] | outcome [14] | outcome [15] | outcome [16]
active: activation [1] 128% | activation [10] 33%

O=C(Cc1cccc(F)c1F)NC1CCCN(Cc2ccc(Cl)cc2)C1 (stereo not given)
active: activation [10] 37.5%
inactive: outcome [1] | outcome [2] | outcome [3] | outcome [4] | outcome [5] | outcome [6] | outcome [7] | outcome [8] | outcome [9] | outcome [11] | outcome [12] | outcome [13] | outcome [14] | outcome [15] | outcome [16]

CNCC(=O)N1CCN(c2ncc(C(F)(F)F)cc2Cl)CC1
inactive: outcome [3] | outcome [4] | outcome [5] | outcome [6] | outcome [7] | outcome [8] | outcome [9] | outcome [10] | outcome [11] | outcome [13] | outcome [14] | outcome [15] | outcome [16]
active: activation [1] 155% | activation [2] 128% | activation [12] 79.5%

Cc1csc2c(N3CCN(C(=O)Nc4ccc(OC(F)(F)F)cc4)CC3)ncnc12
inactive: outcome [2] | outcome [3] | outcome [4] | outcome [5] | outcome [6] | outcome [7] | outcome [8] | outcome [9] | outcome [10] | outcome [11] | outcome [13] | outcome [14] | outcome [15] | outcome [16]
active: activation [1] 75% | activation [12] 43.3%

CN(CCc1ccccn1)C(=S)Nc1cccc(S(=O)(=O)N(C)C)c1
inactive: outcome [2] | outcome [3] | outcome [4] | outcome [5] | outcome [6] | outcome [7] | outcome [8] | outcome [9] | outcome [10] | outcome [11] | outcome [13] | outcome [14] | outcome [15] | outcome [16]
active: activation [1] 111% | activation [12] 53.6%

O=C1S/C(=C\c2ccc(N3CCOCC3)o2)C(=O)N1Cc1c(F)cccc1Cl
active: activation [10] 280% | potentiation, percent of control [11] 191%
inactive: outcome [1] | outcome [2] | outcome [3] | outcome [4] | outcome [5] | outcome [6] | outcome [7] | outcome [8] | outcome [9] | outcome [12] | outcome [13] | outcome [14] | outcome [15] | outcome [16]

CCCCC(=O)NC(=S)NNC(=O)c1ccc(Cl)cc1Cl
active: activation [1] 196% | activation [10] 31.5% | activation [12] 76.5% | activation [15] 43.7%
inactive: outcome [2] | outcome [3] | outcome [4] | outcome [5] | outcome [6] | outcome [7] | outcome [8] | outcome [9] | outcome [11] | outcome [13] | outcome [14] | outcome [16]
